Assay outcomes from PubChem BioAssay.
Compounds with a hit are over-represented: about 12% of the library has one in this group of screens.
PI5P4Ka inh: blocks human PI5P4K alpha kinase activity. 1.2% of 330,000 active. PI5P4Kalpha enzyme, ADP-Glo luminescence, 60 min; active compounds read low. max response, %. P48426. AID 652105; active = max response of -50% or lower; inconclusive = between -30% and -50%; inactive = -30% or higher; also: value at the top dose of about 77 µM
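ADP-Glo luminescence end-point read after a 60 min room-temperature kinase reaction of PI5P4Kalpha plus substrate, initiated with ATP at 5 microM final. Buffer: 0.038 M HEPES pH 7.4, EGTA, 0.1% CHAPS, 5% DMSO.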
JMJD2A Tudor: JMJD2A Tudor domain (human) inhibition; 4.4% of 390,000 active; O75164; AID 504339; Potency, µM (series often up to 114 µM), hits mostly inhibitors; AlphaScreen JMJD2A-Tudor / H3K4me3 peptide binding; also: nearly all actives have a fitted effect of over 50% in size
Target sequence (O75164 whole entry, looked up, the tested form may be a part): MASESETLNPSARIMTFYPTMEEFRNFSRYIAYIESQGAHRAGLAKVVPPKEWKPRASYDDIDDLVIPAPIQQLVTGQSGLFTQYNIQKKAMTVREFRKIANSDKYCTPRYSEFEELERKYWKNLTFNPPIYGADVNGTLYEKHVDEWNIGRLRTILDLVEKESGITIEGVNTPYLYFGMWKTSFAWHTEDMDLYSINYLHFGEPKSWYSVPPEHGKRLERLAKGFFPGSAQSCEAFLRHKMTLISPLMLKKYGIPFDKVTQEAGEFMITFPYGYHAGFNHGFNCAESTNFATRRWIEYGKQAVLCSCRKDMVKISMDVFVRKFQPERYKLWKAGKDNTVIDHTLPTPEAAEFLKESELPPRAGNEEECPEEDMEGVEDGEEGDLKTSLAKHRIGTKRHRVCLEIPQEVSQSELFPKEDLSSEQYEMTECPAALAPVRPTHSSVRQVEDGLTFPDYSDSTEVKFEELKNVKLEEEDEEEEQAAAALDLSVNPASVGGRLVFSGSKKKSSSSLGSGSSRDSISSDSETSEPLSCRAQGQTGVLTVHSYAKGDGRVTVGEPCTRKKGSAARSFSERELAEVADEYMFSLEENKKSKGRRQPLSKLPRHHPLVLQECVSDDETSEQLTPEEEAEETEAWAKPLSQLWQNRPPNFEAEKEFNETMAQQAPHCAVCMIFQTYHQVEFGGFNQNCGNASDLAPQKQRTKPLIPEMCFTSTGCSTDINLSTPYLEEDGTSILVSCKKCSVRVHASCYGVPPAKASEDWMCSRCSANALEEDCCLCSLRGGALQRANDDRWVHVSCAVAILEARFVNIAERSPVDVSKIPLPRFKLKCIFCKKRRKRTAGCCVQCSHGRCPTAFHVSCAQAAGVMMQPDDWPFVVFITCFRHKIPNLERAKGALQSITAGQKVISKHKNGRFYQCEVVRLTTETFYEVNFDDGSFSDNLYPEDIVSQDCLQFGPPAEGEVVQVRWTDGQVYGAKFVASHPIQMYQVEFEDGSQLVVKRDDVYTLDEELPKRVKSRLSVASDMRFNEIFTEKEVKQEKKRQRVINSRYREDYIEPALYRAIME
PLK1 PBD block: PLK1 (human) polo-box domain binding inhibition | P53350 | Plk1 PBD binding of FITC phosphopeptide, fluorescence polarization | Potency, µM, actives largely listed as inhibitors | 2.8% of 360,000 active; also: series mostly up to about 57 µM; nearly all actives have a fitted effect of over 65% in size
HP1b chromo inh: HP1-beta chromodomain-methylated histone interaction inhibition; P83916; AlphaScreen HP1-beta / biotin-H3K9me3 peptide binding; Potency, µM (top dose mostly 114 µM), usual class: inhibitors; 0.56% of 390,000 active; AID 540317; also: nearly all actives have a fitted effect of over 70% in size
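AlphaScreen: HP1-beta (50 nM) preformed 30 min with biotin-H3(1-18)K9me3 peptide (50 nM) in PBS pH 7.4, 0.01% Tween-20. Compound added for 30 min at RT, then streptavidin donor/nickel chelate acceptor beads (10 ug/mL) for 30 min.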
G9a block: blocks human histone lysine methyltransferase G9a; Q96KQ7; G9a H3K9 monomethylation, AlphaScreen, 2 h; Potency, µM (doses to about 102 µM), most hits filed as inhibitors; 8.8% of 350,000 active; also: nearly all actives have a fitted effect of over 75% in size
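G9a (20 nM) was preincubated 15 min with compound, then reacted 2 h at room temperature with 500 nM biotin-H3K9 peptide and 20 µM SAM. Monomethyl-H3K9 detected by AlphaScreen using anti-H3K9me1 antibody.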
BAZ2B inh: BAZ2B (human) inhibition | AlphaScreen BAZ2B-H3K14Ac peptide displacement | Potency, µM (series often up to 114 µM), hits mostly inhibitors | 4.4% of 360,000 active | AID 504333; also: nearly all actives have a fitted effect of over 60% in size
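Compounds, titrated to a top concentration of 110 uM, were incubated 30 min at room temperature with preformed BAZ2B/acetyl-K14 H3 peptide complex (50 nM each). Proximity signal was measured by AlphaScreen after 20 min with beads.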
Large screens that a line does not name were inactive. Unless noted, calls follow the shape of the dose curve; as a rule, active = well fitted curve in the direction sought with a large enough effect; inconclusive = small, poorly fitted or top-dose-only effect, or another doubt; inactive = no such curve, though single readings can be large; an effect the other way counts as inactive or inconclusive.

CC(C)[C@H](NC(=O)N1CCn2c1nc1ccccc12)C(=O)NC1CCCCC1	BAZ2B inh inconclusive
COc1ccc(CCNC(=O)C2c3ccccc3C(=O)N2Cc2ccccc2)cc1OC (stereo not drawn)	none (no result: PI5P4Ka inh, PLK1 PBD block)
CC1CCCC(NC(=O)Cn2c(Cl)nc3c2c(=O)n(C)c(=O)n3C)C1C (stereo not drawn)	none (no result: G9a block, BAZ2B inh)
Cc1ccc(-c2nnn(CC(=O)NC(=O)NC3CCCCC3)n2)cc1	none
CCC(=O)Oc1c(Sc2ccc(C)cc2)c(C)nn1-c1ccccc1	G9a block 10µM (no result: PI5P4Ka inh, PLK1 PBD block)
C[C@@H]1COC(=O)[C@H](Cc2ccc(F)cc2)C/C=C\C[C@@H](CC(=O)NCCO)C(=O)N1	none (no result: G9a block, BAZ2B inh)
Cc1nn(C)c2c1c(-c1ccccc1)cc(=O)n2CC(=O)NC(C)(C)C	none (no result: PI5P4Ka inh, PLK1 PBD block)
CCOc1ccccc1NC(=O)COc1cccc2c(=O)n(CCOC)ccc12	none (no result: PI5P4Ka inh, PLK1 PBD block)
CCCn1c(C(C)NS(=O)(=O)c2ccccc2)n[nH]c1=S (stereo not drawn)	JMJD2A Tudor inconclusive, G9a block 20µM
O=c1nc(Nc2ccc(OCc3ccccc3)cc2)sc2ncccc12	G9a block 50µM
CNC(=O)c1ccc(Nc2nnc(-c3ccc(C)c(S(=O)(=O)NC(C)(C)C)c3)c3ccccc23)cc1	none (no result: PI5P4Ka inh, PLK1 PBD block)
Cc1c2c(=O)n(-c3nc4ccccc4s3)nc-2cc(O)n1Cc1ccccc1	PI5P4Ka inh -78.5, BAZ2B inh 39.8µM (no result: G9a block)
C[C@H](CCC(=O)O)[C@H]1CC[C@@H]2[C@H]3[C@@H](CC[C@@]21C)[C@]1(C)CC[C@H](O)C[C@@H]1C[C@@H]3O	none (no result: PI5P4Ka inh, JMJD2A Tudor, PLK1 PBD block, HP1b chromo inh, BAZ2B inh)
CC(C)CCNC(=S)Nc1ccccn1	G9a block 1µM
O=[N+]([O-])c1ccccc1N/N=C/c1cccc(O)c1O	G9a block inconclusive, BAZ2B inh inconclusive
O=C(O)Cc1ccc(C(=O)c2ccccc2)s1	G9a block 18µM
CCOC(=O)c1c(NC(=O)c2cc(-c3cccc(Cl)c3)on2)sc(C(C)=O)c1C	HP1b chromo inh 71µM, G9a block 14µM (no result: PI5P4Ka inh, PLK1 PBD block)
O=C(CCCn1c(SCC(=O)c2ccc(O)c(O)c2)nc2ccccc2c1=O)NCC1CCCO1 (stereo not drawn)	JMJD2A Tudor 31.6µM, G9a block 35.5µM, BAZ2B inh inconclusive (no result: PI5P4Ka inh)
Cc1ccc(N(Cc2cc3ccc(C)cc3[nH]c2=O)C(=O)c2ccco2)cc1	PI5P4Ka inh inconclusive, PLK1 PBD block 27µM, G9a block inconclusive
Cc1ccc(-c2nnn(CC(=O)N(Cc3cccs3)C(C(=O)NC(C)(C)C)c3ccco3)n2)o1 (stereo not drawn)	G9a block 18µM
COc1ccc(S(=O)(=O)N2CCCC2CNC(=O)C(=O)Nc2cccc(F)c2)cc1 (stereo not drawn)	none
Cc1ccnc(N2C(=O)c3cccc4c([N+](=O)[O-])ccc(c34)C2=O)c1	PLK1 PBD block inconclusive, G9a block inconclusive (no result: PI5P4Ka inh)
CC(=O)c1ccc(S(=O)(=O)Nc2ccc(N3CCOCC3)cc2)cc1	PLK1 PBD block inconclusive, G9a block 28µM
Cc1cc(NC(=O)CCN2CCN(C)CC2)ccc1Br	JMJD2A Tudor 89µM
CCCCn1c(N)c(N(CCOC)C(=O)c2cc(Cl)nc3ccccc23)c(=O)[nH]c1=O	none
C[C@@H]1CN([C@H](C)CO)C(=O)Cc2cc(NC(=O)Nc3ccccc3)ccc2O[C@@H]1CN(C)Cc1ccc2c(c1)OCO2	JMJD2A Tudor inconclusive (no result: G9a block, BAZ2B inh)
S=C(Nc1ccc(Cl)c(Cl)c1)N1CCOCC1	none
COc1ccc(NC2=C(NCCO)C(=O)c3ccccc3C2=O)cc1	JMJD2A Tudor inconclusive, HP1b chromo inh 16µM, G9a block 14µM, BAZ2B inh 22µM
Cc1nc2ccc(NC(=O)c3cccs3)cc2s1	none
O=C(NCCc1ccc(Cl)cc1)c1ccc2ccccc2n1	JMJD2A Tudor inconclusive, G9a block inconclusive
O=C(c1cc2nc(-c3ccco3)cc(C(F)(F)F)n2n1)N1CCN(c2ccccn2)CC1	G9a block inconclusive
COCCCNC(=O)C1CCC(Cn2c(=O)c3sccc3n(C)c2=O)CC1 (stereo not drawn)	none (no result: PI5P4Ka inh, PLK1 PBD block)
CC(OC(=O)CCC1CCCCC1)C(=O)Nc1ccc(S(N)(=O)=O)cc1 (stereo not drawn)	G9a block 56.2µM
CCCOC(=O)c1c(N)sc(C(=O)OCC)c1C	PLK1 PBD block inconclusive
Cc1ccc(NC(=O)CN(C)C(=O)c2ccc3[nH]c4c(c3c2)CC(C)CC4)cc1 (stereo not drawn)	JMJD2A Tudor 44.7µM, HP1b chromo inh inconclusive, G9a block inconclusive, BAZ2B inh inconclusive
O=[N+]([O-])c1ccc([C@H](O)[C@H](CO)N=Cc2ccccc2O)cc1	G9a block 8.9µM
C=CCC(CC=C)(CNC(=O)C(=O)Nc1cc(C)ccc1OC)c1ccc(OC)c(OC)c1	none (no result: PI5P4Ka inh, PLK1 PBD block)
Cc1ccc(-c2nnc(Nc3ccc(OCC(N)=O)cc3)c3ccccc23)cc1S(=O)(=O)N(C)C	none (no result: PI5P4Ka inh, PLK1 PBD block)
O=C(CSc1ccc(F)cc1)NCC1(N2CCOCC2)CCCCC1	none
NC(=O)COc1ccc2cc(-c3ccccc3)c(=O)oc2c1	none
O=C(O)c1cc(NN=Nc2ccc(Br)cc2)cc([N+](=O)[O-])c1	JMJD2A Tudor inconclusive, PLK1 PBD block inconclusive, G9a block 32µM
Cc1nnc(NC(=O)CSc2nccn2Cc2ccccc2)s1	none
Cc1cc(NC(=O)c2ccc(C(C)(C)C)cc2)no1	PLK1 PBD block inconclusive (no result: G9a block, BAZ2B inh)
CS(=O)(=O)c1ncc(N(Cc2ccco2)Cc2cccs2)c(C(=O)Nc2ccccc2F)n1	G9a block inconclusive (no result: PI5P4Ka inh, PLK1 PBD block)
O=C(NNc1nc2c(F)cccc2s1)c1cc(=O)c2ccccc2o1	PI5P4Ka inh -51, G9a block 35µM
COc1ccc(-n2cc(-c3ccc4c(c3)OCO4)n(CC(=O)Nc3cccc(C)c3)c2=O)cc1	JMJD2A Tudor inconclusive, G9a block inconclusive (no result: PI5P4Ka inh, PLK1 PBD block)
Cc1ccc(NC(=O)c2cc(NC(=O)c3ccco3)ccc2N2CCOCC2)cc1	none
O=C(CSCc1ccccc1Cl)NNC(=S)Nc1ccccc1	JMJD2A Tudor inconclusive, G9a block 7.9µM (no result: PI5P4Ka inh)
S=C(Nc1ccc(Nc2ccccc2)cc1)Nc1ccccn1	JMJD2A Tudor 20µM, HP1b chromo inh inconclusive, G9a block 10µM, BAZ2B inh 16µM
Cc1ccc(C(=O)NC(=S)c2c(C)cc3ccccn23)cc1	none (no result: JMJD2A Tudor, HP1b chromo inh, G9a block, BAZ2B inh)
COc1cccc(N2CCN(C(=O)c3cccn3-c3nnc(N4CCCC4)s3)CC2)c1	BAZ2B inh inconclusive (no result: PI5P4Ka inh, PLK1 PBD block)
COc1cc(CNCc2ccco2)cc(OC)c1O	G9a block 71µM
